This is an account of results in PubChem BioAssay (NCATS).

Inconclusive results are not listed. The source made the active and inactive calls. Unless noted, the call rests on the fitted dose curve; in most records, active means well fitted curve in the direction sought with a large enough effect; inconclusive means small, poorly fitted or top-dose-only effect, or another doubt; inactive means no such curve, though single readings can be large; an effect the other way counts as inactive or inconclusive.

For assay [1], the target named is Voltage-gated inwardly rectifying potassium channel KCNH2 (Homo sapiens) (UniProt Q12809). In words: qHTS Assay for Small Molecule Inhibitors of the Human hERG Channel Activity (AID 588834).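 Further: top concentration of the series differs between compounds; on the % scale 0 is the no-effect control and ±100 the full control effect; lower thallium flux fluorescence means stronger hERG block; nearly all actives have a fitted effect of over 50% in size.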 The gist of the method:
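Kinetic FDSS fluorescence; U2OS + hERG BacMam (~100 virus particles/cell); FluxOR Tl+ flux; ~10 min cpd; AC50 (Hill).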
Background: In qHTS, concentration-response curves come from the screen itself.

A short description of assay [2]: S16 Schwann cell viability assay (CellTiter-Glo assay) (AID 624031).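 Further: native untransfected S16 rat Schwann cells; cellular ATP luminescence as a viability measure; plate controls were DMSO-treated cells for no effect and cell-free wells for full effect; nearly all actives have a fitted effect of over 70% in size.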 Put shortly: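 Concentration-effect curves come from CellTiter-Glo luminescence of S16 rat Schwann cells after 24 h compound exposure. Each reading was normalized to DMSO wells (0%) and wells without cells, and curves were ranked by r2 and response magnitude.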
Assay [3] is described as follows: S16 Schwann cell PMP22 intronic element firefly luciferase assay (AID 624032).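 Further: plate controls were DMSO for no effect and PTC124 positive control mean for full effect; nearly all actives have a fitted effect of over 30% in size.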 Put shortly: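 Rat S16 Schwann cells stably carrying firefly luciferase driven by a PMP22 intronic element, in 10% FBS, treated 24 h at 37 C. ONE-Glo luminescence normalized to PTC124 control and DMSO (0%); curves classed by r2, magnitude and activity.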
The nature of assay [4]: Cytotoxicity counterscreen for NFkB agonists and antagonists (AID 624476).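 Further: cells exposed to compound for 48 hours.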 Further: potency means the concentration at half of the fitted maximal effect. On the technique in general: Counterscreens check selectivity or assay interference.
Assay [5] can be described thus: qHTS Assay for Identification of Small Molecule Agonists for NFkB Signaling Pathway. (AID 624478).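 Further: compounds tested together with TNF alpha at its EC50 of 10 pM; 0% is about no effect.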 The gist of the method: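 ME-180 cervical carcinoma, stable NFkB-RE beta-lactamase reporter; 1000 cells/well, overnight attachment; cpd + TNF alpha 10 pM final, 5 h 37 C; LiveBLAzer 2 h RT; FRET 460/530 nm, ex 405 nm.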
The nature of assay [6]: qHTS Assay for Identification of Small Molecule Antagonists for NFkB Signaling Pathway. (AID 624479; calls by dose curve;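 further: pathway stimulated with TNF alpha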; further: potency means the concentration at half of the fitted maximal effect).
A short description of assay [7]: Cell Proliferation Assay against the TMD8 Cell Line (AID 651645).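 Further: cells exposed to compound for 48 h before reading.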 Conditions: TMD8 DLBCL cell line proliferation/viability; at 46.1 µM (top of the series). Put shortly: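 Viability by CellTiter-Glo after 48 h compound exposure of 500 log-phase TMD8 cells per well (RPMI, 5% FBS). Percent activity scaled between DMSO (100%) and 9.2 uM final bortezomib (0%).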
Assay [8] is described as follows: Cell Proliferation Assay against the HBL1 Cell Line (AID 651646).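 Further: cells exposed to compound for 48 h before reading.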 Conditions: HBL1 DLBCL cells; at 46.1 µM (top of the series). Put shortly:
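HBL1 ABC DLBCL cells, 500/well in RPMI with 5% FBS, treated for 48 h at 37C. Viability read by CellTiter-Glo luminescence, normalized to DMSO as 100% and 9.2 uM bortezomib as 0%.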

Assay [9] can be described thus: Cell Proliferation Assay against the TMD8 Cell Line (Caspase readout at 16 hrs) (AID 651712). Further: potency means the concentration at half of the fitted maximal effect. The gist of the method: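 TMD8 cells in RPMI with 5% FBS were treated with compound for 16 h at 37 C, then caspase 3/7 activation was read by Caspase-Glo luminescence. Percent activity was scaled to DMSO (0%) and 9.2 uM bortezomib final (100%).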
Assay [10] is described as follows: Cell Proliferation Assay against the TMD8 Cell Line (Caspase readout at 8 hrs) (AID 651713).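 Further: 0% = DMSO and 100% = 9.2 µM bortezomib caspase signal.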 Put shortly: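 Seed log-phase TMD8 cells, add compound by pin tool, incubate 8 h at 37C under 5% CO2, equilibrate to room temperature, add Caspase-Glo, wait 15 min, read luminescence; percent activity uses DMSO and 9.2 uM bortezomib controls.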
Assay [11] is described as follows: S16 Schwann cell PMP22 intronic element beta-lactamase assay (AID 624044; calls by dose curve; further: nearly all actives have a fitted effect of over 15% in size; further: potency means the concentration at half of the fitted maximal effect). Put shortly: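 Rat S16 Schwann cells with beta-Lac driven by a PMP22 intronic element, compound-treated 24 h at 37 °C. LiveBLAzer FRET B/G read: 460 nm normalized to potassium clavulanate vs DMSO; 535 nm FRET as viability; concentration-effect curves classified.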

Sequence of Voltage-gated inwardly rectifying potassium channel KCNH2 (Homo sapiens) (Q12809 whole entry, looked up): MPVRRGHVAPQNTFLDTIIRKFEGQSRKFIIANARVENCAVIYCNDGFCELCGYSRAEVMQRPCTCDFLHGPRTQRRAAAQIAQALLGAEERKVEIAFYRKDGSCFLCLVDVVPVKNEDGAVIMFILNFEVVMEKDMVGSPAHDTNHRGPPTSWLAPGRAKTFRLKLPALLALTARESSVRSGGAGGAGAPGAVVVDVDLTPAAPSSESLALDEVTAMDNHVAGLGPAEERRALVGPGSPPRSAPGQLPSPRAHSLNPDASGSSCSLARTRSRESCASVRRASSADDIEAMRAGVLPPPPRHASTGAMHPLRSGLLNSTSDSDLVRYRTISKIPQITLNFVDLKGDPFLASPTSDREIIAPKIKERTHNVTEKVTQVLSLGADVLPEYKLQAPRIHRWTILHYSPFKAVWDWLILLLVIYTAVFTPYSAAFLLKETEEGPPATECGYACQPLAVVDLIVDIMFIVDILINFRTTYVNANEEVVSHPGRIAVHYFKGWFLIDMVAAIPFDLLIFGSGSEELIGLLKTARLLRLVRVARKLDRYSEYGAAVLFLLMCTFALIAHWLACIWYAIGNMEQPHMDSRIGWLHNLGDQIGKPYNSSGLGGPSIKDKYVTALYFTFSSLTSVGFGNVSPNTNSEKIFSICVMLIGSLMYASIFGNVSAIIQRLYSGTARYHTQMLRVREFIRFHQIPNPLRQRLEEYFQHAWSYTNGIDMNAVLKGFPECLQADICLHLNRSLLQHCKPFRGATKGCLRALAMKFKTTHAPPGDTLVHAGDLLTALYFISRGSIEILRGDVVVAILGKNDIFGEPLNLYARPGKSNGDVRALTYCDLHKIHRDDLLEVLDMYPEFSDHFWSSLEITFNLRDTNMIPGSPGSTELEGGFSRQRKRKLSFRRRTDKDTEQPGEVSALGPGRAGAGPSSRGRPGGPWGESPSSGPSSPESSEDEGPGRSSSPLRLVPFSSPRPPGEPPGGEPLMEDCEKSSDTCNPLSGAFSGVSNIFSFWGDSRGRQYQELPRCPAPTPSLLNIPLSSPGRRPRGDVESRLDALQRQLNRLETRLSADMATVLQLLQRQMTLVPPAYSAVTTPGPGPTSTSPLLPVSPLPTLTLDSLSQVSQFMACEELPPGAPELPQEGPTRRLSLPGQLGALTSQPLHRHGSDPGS

In the case of `COc1c(N2C[C@@H]3CCCN[C@H]3C2)c(F)cc2c(=O)c(C(=O)O)cn(C3CC3)c12`, the Potency result in [1] and in assay [3] was “inactive” each time. Moreover, in assay [2], the outcome was inactive.

As to `N#Cc1c(O)c2c(-c3ccc(-c4ccccc4O)cc3)csc2[nH]c1=O`, the Potency entry in assay [4], in assay [6], in [9] and in assay [10] was “inactive” in each case. In [5], the result was inactive. Further, the viability (% of control) in assay [7] stood at 112%. For the same compound, the viability, percent of control in assay [8] came to 114%.

In the case of `Cc1ccc(-c2ncn(-c3ccc(Nc4nccc(-c5cccc(N6CCOCC6)c5)n4)cc3)n2)cn1`, the Potency in assay [4] is 935 nM (active); in assay [6], 237 nM (active); in assay [9] it was 10.5 nM (active). In addition, the result in assay [5] was inactive. The viability (% of control) in assay [7] is 0.9%. In assay [8], the viability, percent of control was 0.21%.

Turning to `CNC(=O)c1cc(Oc2ccc(NC(=O)Nc3cc(C(C)(C)C)nn3-c3ccc4ncccc4c3)c(F)c2)ccn1`, the values for the Potency in [4] and in assay [6] were 2640 nM (active) and 42.1 nM (active), respectively. The compound was called inactive in [5]. Further, the viability (% of control) in assay [7] was 2.72%. Further, the viability, percent of control in assay [8] amounted to 58.7%. Also, the Potency entry in [9] was “inactive”.

Regarding `CC=CC1=C(C(=O)O)N2C(=O)[C@H](NC(=O)[C@H](N)c3ccc(O)cc3)[C@@H]2SC1`, the Potency result in assay [1] and in [3] was “inactive” in each case. Besides, the compound was classed as inactive in assay [2].

Consider `COc1ccc(C=Cc2cc(OC)c(OC)c(OC)c2)cc1O`, for which the Potency result in assay [4] and in assay [6] was “inactive” throughout. Further, the call in assay [5] was inactive. Moreover, the viability (% of control) in assay [7] worked out at 0.872%. Also, the viability, percent of control in assay [8] was 20.5%. The Potency in assay [9] is 1.5 nM (active).

Turning to `Cc1cccc(C=NNc2cc(N3CCOCC3)nc(OCCc3ccccn3)n2)c1`, the Potency entry in [4] was “inactive”. The compound was called inactive in assay [5]. Also, the Potency in assay [6] is 21100 nM (active). Further, in assay [7], the viability (% of control) was 0.274%. Further, the viability, percent of control in assay [8] stood at 0.729%.

For `COc1cc(C(=O)NS(=O)(=O)c2ccccc2C)ccc1Cc1cn(C)c2ccc(NC(=O)OC3CCCC3)cc12`, the call in [2] was inactive. For the same compound, the Potency entry in assay [3] and in assay [11] was “inactive” each time.

For `CC=C1NC(=O)[C@H]2CSSCCC=C[C@H](CC(=O)N[C@H](C(C)C)C(=O)N2)OC(=O)[C@H](C(C)C)NC1=O`, the Potency in [4] was 93.5 nM (active). For the same compound, the compound was called inactive in [5]. Moreover, the Potency entry in [6] was “inactive”. The viability (% of control) in [7] turned out to be 4.33%. The viability, percent of control in assay [8] worked out at 3.6%.

Regarding `COc1ccc(CC2c3cc(OC)c(OC)cc3CC[N+]2(C)CCC(=O)OCCCCCOC(=O)CC[N+]2(C)CCc3cc(OC)c(OC)cc3C2Cc2ccc(OC)c(OC)c2)cc1OC` (stereo not drawn), the Potency entry in assay [1] was “inactive”.

With `CN1c2cc(O)c(N=NC(N)=O)cc2CC1S(=O)(=O)O` (stereo not drawn), the Potency result in assay [1], in assay [3] and in assay [11] was “inactive” in each case. Besides, the outcome in assay [2] was inactive.

Take `Cc1cnc(-c2cnc(NCCNc3ccc(C#N)cn3)nc2-c2ccc(Cl)cc2Cl)[nH]1`: the Potency result in [4] is “inactive”. Besides, the call in assay [5] was inactive. Moreover, the Potency in assay [6] is 14900 nM (active). Besides, the viability (% of control) in [7] stood at 9.76%. In addition, the viability, percent of control in assay [8] was 22.7%.

As to `CN[C@H]1CCc2cc(OC)c(OC)c(OC)c2-c2ccc(OC)c(=O)cc21`, the Potency result in [1] is “inactive”.

For the compound `Nc1ccn([C@@H]2O[C@H](CO)[C@H](O)C2(F)F)c(=O)n1`, the Potency result in assay [1] and in [3] was “inactive” each time. Also, the Potency in assay [11] was 562 nM (active).
